Laboratory results published in the supplement of paper PMC6992640.
Where a name gives a salt, the structure may show the parent alone. ± gives the standard deviation of the averaged measurements.

Experiments:
Experiment in all cases: cell viability (% of vehicle); higher = less cytotoxic
Settings in all cases: 10 µM; 72 h
HCI01 = test system: HCI01 (cells of a triple-negative basal-like breast cancer xenograft)
HCI03 = test system: HCI03 (cells of an ER-positive luminal breast cancer xenograft)
HCI09 = test system: HCI09 (cells of a triple-negative luminal androgen receptor type breast cancer xenograft)
HCI11 = test system: HCI11 (cells of an ER-positive luminal breast cancer xenograft)
HCI13 = test system: HCI13 (cells of an ER-positive luminal breast cancer xenograft)
HCI16 = test system: HCI16 (cells of a triple-negative basal-like breast cancer xenograft)
UCD52 = test system: UCD52 (cells of a triple-negative basal-like breast cancer xenograft)
WHIM2 = test system: WHIM2 (cells of a triple-negative basal-like breast cancer xenograft)
WHIM30 = test system: WHIM30 (cells of a triple-negative basal-like breast cancer xenograft)
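Also: PDX cells carrying CMV promoter-driven luciferase, viability read as total photon flux per second by IVIS imaging following D-luciferin, vehicle control 0.1% DMSO.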

Compound | cell viability (HCI01) | cell viability (HCI03) | cell viability (HCI09) | cell viability (HCI11) | cell viability (HCI13) | cell viability (HCI16) | cell viability (UCD52) | cell viability (WHIM2) | cell viability (WHIM30)
CC(=O)C1CCC2C3CC=C4CC(O)CCC4(C)C3CCC12C (stereo not drawn) [Pregnenolone] | 141 ± 20 | 126 | 76 ± 7 | 84.5 | 175 ± 44 | 111 | 75.4 ± 2.4 | 99 ± 3.8 | 116 ± 19
CC(C)(C)NCC(O)c1cc(O)cc(O)c1.CC(C)(C)NCC(O)c1cc(O)cc(O)c1.O=S(=O)(O)O (stereo not drawn) [Terbutaline Sulfate] | 114.4 ± 0.83 | 110 | 98.9 ± 20 | 109 | 88.5 ± 2.1 | 127 | 79.6 ± 5.6 | 106 ± 18 | 123 ± 6
Clc1ccc2nsnc2c1NC1=NCCN1 [Tizanidine] | 97.7 ± 3.7 | 94.6 | 149 ± 74 | 110 | 109 ± 26 | 110 | 101 ± 7.1 | 82.1 ± 22 | 91.9 ± 20
Cc1cc2c(cc1S(N)(=O)=O)S(=O)(=O)CCC2 [Meticrane] | 109 ± 8.8 | 117 | 102 ± 6.3 | 89 | 103 ± 9.6 | 110 | 96.3 ± 10 | 97 ± 7.5 | 80.4 ± 2.8
Cl.O=C(O)C=Cc1ccc(Cn2ccnc2)cc1 [Ozagrel HCl] | 72.6 ± 40 | 135 | 100 ± 10 | 99.5 | 126 ± 10 | 122 | 87.7 ± 1.4 | 93.3 ± 30 | 140 ± 2.3
CC(C)(C)NCC(O)COc1cccc2c1CCC(O)=N2.Cl (stereo not drawn) [Carteolol HCl] | 96.4 ± 13 | 144 | 97.3 ± 14 | 110 | 123 ± 1.9 | 115 | 114 ± 3.5 | 87.3 ± 17 | 116.5 ± 0.86
COc1nc(N)nc2c1ncn2C1OC(CO)C(O)C1O (stereo not drawn) [Nelarabine] | 127 ± 20 | 117 | 113 ± 0.87 | 95.9 | 86.3 ± 5.3 | 98.4 | 111 ± 21 | 96.7 ± 21 | 115 ± 17
COc1ccc(O)cc1 [Mequinol] | 91 ± 10 | 108 | 101 ± 13 | 70.4 | 124 ± 32 | 118 | 71 ± 7.1 | 96.5 ± 20 | 100 ± 2.8
CCNC1CC(N)C(OC2OC(CN)=CCC2N)C(O)C1OC1OCC(C)(O)C(NC)C1O.CCNC1CC(N)C(OC2OC(CN)=CCC2N)C(O)C1OC1OCC(C)(O)C(NC)C1O.O=S(=O)(O)O.O=S(=O)(O)O.O=S(=O)(O)O.O=S(=O)(O)O.O=S(=O)(O)O (stereo not drawn) [Netilmicin Sulfate] | 99.3 ± 34 | 125 | 125 ± 46 | 111 | 98.3 ± 2.5 | 138 | 120 ± 18 | 115.7 ± 1.1 | 138 ± 28
COCCCCC(=NOCCN)c1ccc(C(F)(F)F)cc1.O=C(O)C=CC(=O)O [Fluvoxamine maleate] | 120 ± 4.3 | 111 | 90.71 ± 0.25 | 93 | 94.6 ± 7.2 | 67.7 | 84.9 ± 8.5 | 69.3 ± 19 | 107 ± 4.1
CCc1ccc(CCOc2ccc(CC3SC(=O)NC3=O)cc2)nc1 (stereo not drawn) [Pioglitazone] | 93 ± 44 | 118 | 123 ± 30 | 104 | 135 ± 16 | 133 | 106 ± 8.1 | 106 ± 21 | 171 ± 1.9
CC12CCC(O)CC1=CCC1C2CCC2(C)C(c3cccnc3)=CCC12 (stereo not drawn) [Abiraterone] | 138 ± 7.1 | 168 | 86.1 ± 4.6 | 76.6 | 145 ± 42 | 111 | 94.1 ± 9.2 | 131 ± 6.1 | 156 ± 22
CCCNC(C)C(=O)Nc1ccccc1C.Cl (stereo not drawn) [Prilocaine hydrochloride] | 147 ± 18 | 117 | 112.29 ± 0.067 | 113 | 83.1 ± 5.5 | 122 | 102 ± 16 | 102 ± 6.2 | 135 ± 5
NS(=O)(=O)NCC/N=C1\NON\C1=C(\N=O)Nc1ccc(F)c(Br)c1 | 105 ± 6.8 | 99 | 35 ± 8.5 | 96.4 | 66.5 ± 1.4 | 112 | 57.5 ± 3.6 | 88.9 ± 9.7 | 96.2 ± 6
CCN(CCO)CCCOc1ccc2c(Nc3cc(CC(=O)Nc4cccc(F)c4)[nH]n3)ncnc2c1 [Barasertib (AZD1152-HQPA)] | 136 ± 22 | 118 | 79.2 ± 6.8 | 91.5 | 97.3 ± 5.7 | 143 | 107 ± 20 | 89.4 ± 4 | 131 ± 0.53
CC(=O)OCC[N+](C)(C)C.[Cl-] [Acetylcholine Chloride] | 104 ± 23 | 85.8 | 95.1 ± 7.5 | 87.1 | 101 ± 9.6 | 97.8 | 69.3 ± 1.8 | 96.7 ± 6.8 | 107 ± 21
CCCc1ncc(C[n+]2ccccc2C)c(N)n1.Cl.[Cl-] [Amprolium HCl] | 129 ± 15 | 135 | 102 ± 4.4 | 104 | 128 ± 7 | 145 | 71.4 ± 27 | 110 ± 7.3 | 99.4 ± 13
COc1c2ccoc2cc2oc(=O)ccc12 [5-Methoxypsoralen] | 103 ± 24 | 142 | 93.1 ± 13 | 93.8 | 121 ± 3.1 | 109 | 85.2 ± 13 | 103 ± 3.7 | 93 ± 3.1
CCn1cc(C(=O)O)c(=O)c2cc(F)c(N3CCNC(C)C3)c(F)c21.Cl (stereo not drawn) [Lomefloxacin HCl] | 97.5 ± 19 | 95.2 | 94.5 ± 7.8 | 96.1 | 76 ± 14 | 107 | 91.5 ± 2.9 | 83.75 ± 0.15 | 150 ± 10

Compound | cell viability (HCI01) | cell viability (HCI03) | cell viability (HCI09) | cell viability (HCI11) | cell viability (HCI13) | cell viability (HCI16) | cell viability (UCD52) | cell viability (WHIM2) | cell viability (WHIM30)
CCOC(=O)CCC(=O)OC1C(OC2C(C)C(OC3CC(C)(OC)C(O)C(C)O3)C(C)C(=O)OC(CC)C(C)(O)C(O)C(C)C(=O)C(C)CC2(C)O)OC(C)CC1N(C)C (stereo not drawn) [Erythromycin Ethylsuccinate] | 105 ± 5.4 | 97.5 | 97.4 ± 21 | 96.1 | 69.6 ± 1.3 | 132 | 87.3 ± 4.6 | 105 ± 20 | 108 ± 16
NCC(=O)CCC(=O)O [5-Aminolevulinic acid HCl] | 79.2 ± 41 | 132 | 89.9 ± 2.3 | 83.2 | 113 ± 24 | 164 | 82.6 ± 7.6 | 129 ± 24 | 146 ± 6.6
Cl.Cl.NC(=NCCCCCCN=C(N)N=C(N)Nc1ccc(Cl)cc1)N=C(N)Nc1ccc(Cl)cc1 [Chlorhexidine HCl] | 99.4 ± 3 | 88.3 | 89.7 ± 3 | 76 | 96.44 ± 0.43 | 124 | 92.8 ± 7.6 | 108 ± 4.1 | 82.3 ± 3.8
CCCc1cc(C(N)=S)ccn1 [Protionamide] | 90.1 ± 32 | 117 | 97.5 ± 3 | 89.2 | 117 ± 10 | 112 | 100.1 ± 0.95 | 84 ± 27 | 112 ± 7.7
Cl.O=C1c2cccc3c2C(CCC3)CN1C1CN2CCC1CC2 (stereo not drawn) [Palonosetron HCl] | 86 ± 15 | 87.8 | 118 ± 38 | 94.8 | 100 ± 12 | 111 | 76.3 ± 4.4 | 82.6 ± 5.7 | 104 ± 8.2
CCCCOc1cc(C(=O)OCCN(CC)CC)ccc1N.Cl [Oxybuprocaine HCl] | 162 ± 33 | 99.6 | 83.9 ± 11 | 88.8 | 95.5 ± 34 | 149 | 90 ± 31 | 126 ± 24 | 189 ± 3.2
O=S(=O)([O-])CCS.[Na+] [Mesna] | 112.4 ± 0.12 | 118 | 98.4 ± 6.8 | 103 | 141 ± 28 | 97.2 | 89.3 ± 3.8 | 100 ± 13 | 106 ± 6.6
C#CCNC1CCc2ccccc21.CS(=O)(=O)O (stereo not drawn) [Rasagiline Mesylate] | 157 ± 6 | 117 | 117 ± 8.5 | 127 | 126 ± 4.8 | 141 | 107 ± 8.4 | 114 ± 6.4 | 139 ± 16
CCc1cccc2c3c([nH]c12)C(CC)(CC(=O)O)OCC3 (stereo not drawn) [Etodolac] | 117 ± 23 | 104 | 98.8 ± 27 | 97.2 | 97.3 ± 8 | 96.8 | 79.2 ± 9.2 | 92.6 ± 19 | 86 ± 8.4
CC(=O)OCC(=O)NCCCOc1cccc(CN2CCCCC2)c1.Cl [Roxatidine Acetate HCl] | 175 ± 22 | 118 | 121 ± 11 | 120 | 141 ± 22 | 131 | 95.5 ± 9.9 | 106 ± 3.1 | 128 ± 15
COC(=O)C1=C(C)NC(C)=C(C(=O)OC(C)C)C1c1cccc2nonc12 (stereo not drawn) [Isradipine (Dynacirc)] | 111 ± 18 | 118 | 48.7 ± 41 | 91.9 | 109 ± 6.2 | 117 | 76.2 ± 9.4 | 92.5 ± 11 | 88.7 ± 3.6
Cc1ncc(CO)c(CO)c1O.Cl [Pyridoxine HCl] | 89.2 ± 31 | 121 | 90.1 ± 4.5 | 91.9 | 117 ± 18 | 107 | 99.9 ± 5.3 | 86.6 ± 2.4 | 100 ± 3.4
CNCC(O)C(O)C(O)C(O)CO (stereo not drawn) [Meglumine] | 80.2 ± 19 | 93.4 | 97.6 ± 1.5 | 74.4 | 142 ± 11 | 110 | 78.3 ± 1.6 | 85.9 ± 25 | 133 ± 5.2
COc1cc(C(=O)NC2CCCNC2)cc(OC)c1OC (stereo not drawn) [Troxipide] | 98.8 ± 1 | 110 | 107 ± 28 | 96.3 | 57.8 ± 3.5 | 106 | 96.8 ± 7.8 | 103 ± 15 | 137 ± 11
COc1ccc(-c2ccc3cc(C(=O)O)ccc3c2)cc1C12CC3CC(CC(C3)C1)C2 [Adapalene sodium salt] | 115 ± 29 | 81.9 | 114 ± 37 | 98.3 | 183 ± 2.4 | 158 | 157 ± 19 | 104 ± 10 | 96.8 ± 6.8
CCN(CCCc1ccccc1)CCCc1ccccc1.O=C(O)CC(O)(CC(=O)O)C(=O)O [Alverine Citrate] | 99.4 ± 3.5 | 95.5 | 104 ± 10 | 94.6 | 190 ± 4.8 | 118 | 59.9 ± 0.87 | 88.6 ± 4 | 102 ± 15
CN1C(C(=O)Nc2ccccn2)=C(O)c2sc(Cl)cc2S1(=O)=O [Lornoxicam] | 95.2 ± 8.9 | 111 | 84.7 ± 25 | 85.6 | 82.4 ± 9.6 | 98.4 | 86.2 ± 5.5 | 112 ± 2.6 | 99.1 ± 6.5
CN1CCN2c3ccccc3Cc3ccccc3C2C1.Cl (stereo not drawn) [Mianserin HCl] | 124 ± 24 | 98.3 | 89.4 ± 4.5 | 95.9 | 90 ± 21 | 92.4 | 74.3 ± 4.9 | 73.1 ± 24 | 109 ± 3.4
